Test results: PubChem BioAssay AID1159580 (chemical genetic matrix, 2015)
Screen size: about 5,500 compounds; about 2,000 (36%) were called active. About 18% were inconclusive and are not listed. Rule as the data show it: active = normalized growth mostly below about 0.91 (no sharp cut-off); inconclusive = no clear call, values can overlap the other calls; inactive = mostly above about 0.92. The list shows a part of the results.

Assay: chemical genetic growth profiling, strain panel (AID 1159580);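 also: tested at 20 µM; growth read once vehicle control cultures reached saturation at 30 °C; 1 = growth at the plate median or of vehicle wells; lower values mean less growth of the strain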
Conditions: growth OD
[1] = S. cerevisiae deletion strains, locus YDL101C, strain DUN1, stronger effect = lower value
[2] = S. cerevisiae deletion strains, locus YHR030C, strain SLT2, stronger effect = lower value

Measured: normalized growth

O=C1NC(=O)/C(=C/c2ccc(OS(=O)(=O)c3ccc(Cl)cc3)cc2)N1
inactive: S. cerevisiae deletion strains, locus YAL013W, strain DEP1, stronger effect = lower value 1 | S. cerevisiae deletion strains, locus YBR229C, strain ROT2, stronger effect = lower value 1.03 | [1] 0.983 | S. cerevisiae deletion strains, locus YDL134C, strain PPH21, stronger effect = lower value 0.991 | S. cerevisiae deletion strains, locus YDR150W, strain NUM1, stronger effect = lower value 0.957 | S. cerevisiae deletion strains, locus YEL061C, strain CIN8, stronger effect = lower value 1.01 | S. cerevisiae deletion strains, locus YGR078C, strain PAC10, stronger effect = lower value 0.983 | S. cerevisiae deletion strains, locus YGR229C, strain SMI1, stronger effect = lower value 1.01 | [2] 0.989 | S. cerevisiae deletion strains, locus YHR087W, strain rtc3, stronger effect = lower value 1.02 | S. cerevisiae deletion strains, locus YJL187C, strain SWE1, stronger effect = lower value 1.04 | S. cerevisiae deletion strains, locus YJR043C, strain POL32, stronger effect = lower value 0.982 | S. cerevisiae deletion strains, locus YJR075W, strain HOC1, stronger effect = lower value 1.03 | S. cerevisiae deletion strains, locus YLR039C, strain RIC1, stronger effect = lower value 1.02 | S. cerevisiae deletion strains, locus YLR058C, strain SHM2 (second series), stronger effect = lower value 1.02 | S. cerevisiae deletion strains, locus YLR085C, strain ARP6, stronger effect = lower value 0.999 | S. cerevisiae deletion strains, locus YLR262C, strain YPT6, stronger effect = lower value 0.996 | S. cerevisiae deletion strains, locus YML094W, strain GIM5, stronger effect = lower value 1 | S. cerevisiae deletion strains, locus YMR219W, strain ESC1, stronger effect = lower value 1.01 | S. cerevisiae deletion strains, locus YMR263W, strain SAP30, stronger effect = lower value 1 | S. cerevisiae deletion strains, locus YNL128W, strain TEP1, stronger effect = lower value 0.978 | S. cerevisiae deletion strains, locus YNL153C, strain GIM3, stronger effect = lower value 0.99 | S. cerevisiae deletion strains, locus YNL298W, strain CLA4 (second series), stronger effect = lower value 0.976 | S. cerevisiae deletion strains, locus YNL322C, strain KRE1, stronger effect = lower value 0.998 | S. cerevisiae deletion strains, locus YNR030W, strain Alg12, stronger effect = lower value 1 | S. cerevisiae deletion strains, locus YPL055C, strain LGE1, stronger effect = lower value 1.06 | S. cerevisiae deletion strains, locus YPL241C, strain CIN2, stronger effect = lower value 1 | S. cerevisiae deletion strains, locus YPR135W, strain CTF4, stronger effect = lower value 0.978 | S. cerevisiae strains, strain wild type, stronger effect = lower value 0.964

O=C1Nc2ccccc2/C1=C/c1ccc(C(F)(F)F)cc1Cl
inactive: S. cerevisiae deletion strains, locus YAR019C, strain CDC15, stronger effect = lower value 0.978 | S. cerevisiae deletion strains, locus YBL105C, strain PKC1, stronger effect = lower value 0.965 | S. cerevisiae deletion strains, locus YBR135W, strain CKS1, stronger effect = lower value 0.966 | S. cerevisiae deletion strains, locus YBR136W, strain MEC1, stronger effect = lower value 0.982 | S. cerevisiae deletion strains, locus YBR160W, strain CDC28, stronger effect = lower value 0.979 | S. cerevisiae deletion strains, locus YDL017W, strain CDC7, stronger effect = lower value 0.972 | S. cerevisiae deletion strains, locus YDL028C, strain MPS1, stronger effect = lower value 0.977 | [1] 0.983 | S. cerevisiae deletion strains, locus YDL108W, strain KIN28, stronger effect = lower value 0.974 | S. cerevisiae deletion strains, locus YDL132W, strain cdc53, stronger effect = lower value 0.982 | S. cerevisiae deletion strains, locus YDL214C, strain PRR2, stronger effect = lower value 0.884 | S. cerevisiae deletion strains, locus YDR052C, strain DBF4, stronger effect = lower value 0.979 | S. cerevisiae deletion strains, locus YDR054C, strain cdc34, stronger effect = lower value 0.958 | S. cerevisiae deletion strains, locus YDR226W, strain ADK1, stronger effect = lower value 0.961 | S. cerevisiae deletion strains, locus YDR477W, strain SNF1, stronger effect = lower value 0.93 | S. cerevisiae deletion strains, locus YER123W, strain YCK3, stronger effect = lower value 0.939 | S. cerevisiae deletion strains, locus YER133W, strain GLC7, stronger effect = lower value 0.953 | S. cerevisiae deletion strains, locus YFL009W, strain cdc4, stronger effect = lower value 0.976 | S. cerevisiae deletion strains, locus YFL029C, strain CAK1, stronger effect = lower value 0.979 | S. cerevisiae deletion strains, locus YFR003C, strain YPI1, stronger effect = lower value 0.973 | S. cerevisiae deletion strains, locus YFR019W, strain FAB1, stronger effect = lower value 0.979 | S. cerevisiae deletion strains, locus YFR028C, strain CDC14, stronger effect = lower value 0.974 | S. cerevisiae deletion strains, locus YGR040W, strain KSS1, stronger effect = lower value 0.931 | S. cerevisiae deletion strains, locus YGR052W, strain FMP48, stronger effect = lower value 0.896 | S. cerevisiae deletion strains, locus YGR092W, strain DBF2, stronger effect = lower value 0.905 | S. cerevisiae deletion strains, locus YHR079C, strain IRE1, stronger effect = lower value 0.883 | S. cerevisiae deletion strains, locus YHR082C, strain KSP1, stronger effect = lower value 0.934 | S. cerevisiae deletion strains, locus YHR205W, strain SCH9, stronger effect = lower value 0.84 | S. cerevisiae deletion strains, locus YIL147C, strain SLN1, stronger effect = lower value 0.973 | S. cerevisiae deletion strains, locus YJL095W, strain BCK1, stronger effect = lower value 0.918 | S. cerevisiae deletion strains, locus YJL128C, strain PBS2, stronger effect = lower value 0.903 | S. cerevisiae deletion strains, locus YJL157C, strain FAR1, stronger effect = lower value 0.958 | S. cerevisiae deletion strains, locus YJR016C, strain ILV3, stronger effect = lower value 0.98 | S. cerevisiae deletion strains, locus YJR066W, strain TOR1 (second series), stronger effect = lower value 0.955 | S. cerevisiae deletion strains, locus YJR066W, strain TOR1, stronger effect = lower value 0.899 | S. cerevisiae deletion strains, locus YKL048C, strain ELM1, stronger effect = lower value 0.958 | S. cerevisiae deletion strains, locus YKL067W, strain YNK1, stronger effect = lower value 0.877 | S. cerevisiae deletion strains, locus YKL101W, strain HSL1, stronger effect = lower value 0.891 | S. cerevisiae deletion strains, locus YKL193C, strain SDS22, stronger effect = lower value 0.969 | S. cerevisiae deletion strains, locus YKL203C, strain TOR2, stronger effect = lower value 0.995 | S. cerevisiae deletion strains, locus YLR133W, strain CKI1, stronger effect = lower value 0.932 | S. cerevisiae deletion strains, locus YLR403W, strain SFP1, stronger effect = lower value 0.952 | S. cerevisiae deletion strains, locus YML070W, strain DAK1, stronger effect = lower value 0.936 | S. cerevisiae deletion strains, locus YMR001C, strain CDC5, stronger effect = lower value 0.968 | S. cerevisiae deletion strains, locus YMR205C, strain PFK2 (second series), stronger effect = lower value 0.931 | S. cerevisiae deletion strains, locus YMR277W, strain FCP1, stronger effect = lower value 0.963 | S. cerevisiae deletion strains, locus YNL006W, strain LST8, stronger effect = lower value 0.979 | S. cerevisiae deletion strains, locus YNL020C, strain ARK1, stronger effect = lower value 0.916 | S. cerevisiae deletion strains, locus YNL161W, strain CBK1, stronger effect = lower value 0.972 | S. cerevisiae deletion strains, locus YNL183C, strain NPR1, stronger effect = lower value 0.881 | S. cerevisiae deletion strains, locus YNL207W, strain RIO2, stronger effect = lower value 0.98 | S. cerevisiae deletion strains, locus YNL222W, strain SSU72, stronger effect = lower value 0.968 | S. cerevisiae deletion strains, locus YNL307C, strain MCK1 (second series), stronger effect = lower value 0.882 | S. cerevisiae deletion strains, locus YOL078W, strain AVO1, stronger effect = lower value 0.966 | S. cerevisiae deletion strains, locus YOL136C, strain PFK27, stronger effect = lower value 0.93 | S. cerevisiae deletion strains, locus YOR061W, strain CKA2, stronger effect = lower value 0.929 | S. cerevisiae deletion strains, locus YOR119C, strain RIO1, stronger effect = lower value 0.926 | S. cerevisiae deletion strains, locus YOR231W, strain MKK1, stronger effect = lower value 0.914 | S. cerevisiae deletion strains, locus YOR329C, strain SCD5, stronger effect = lower value 0.972 | S. cerevisiae deletion strains, locus YPL031C, strain PHO85, stronger effect = lower value 0.932 | S. cerevisiae deletion strains, locus YPL153C, strain RAD53, stronger effect = lower value 0.934 | S. cerevisiae deletion strains, locus YPL204W, strain HRR25, stronger effect = lower value 0.916 | S. cerevisiae deletion strains, locus YPL209C, strain IPL1, stronger effect = lower value 0.974 | S. cerevisiae deletion strains, locus YPR025C, strain CCL1, stronger effect = lower value 0.97 | S. cerevisiae deletion strains, locus YPR106W, strain ISR1, stronger effect = lower value 0.958 | S. cerevisiae deletion strains, locus YPR111W, strain DBF20, stronger effect = lower value 0.936 | S. cerevisiae deletion strains, strain NNK1, stronger effect = lower value 0.97 | S. cerevisiae deletion strains, strain TSCII, stronger effect = lower value 0.963
active: [2] 0.741 | S. cerevisiae deletion strains, locus YLR113W, strain HOG1, stronger effect = lower value 0.78 | S. cerevisiae deletion strains, locus YPL256C, strain CLN2, stronger effect = lower value 0.827
